Experimental data as given in PubChem BioAssay (NCI).
This is part of a sample that, as a whole, favours compounds with a hit. Of some 83,000 tested, about 20% had one in any assay.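 Compound tested at a single concentration for 48 hours in 96-well plates; a percent growth value below 10 was scored as active.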 Activity calls are given as the source filed them.

Experiments:
Assay in all cases: NCI-60 one-dose screen, 48 h (100 = growth as untreated, 0 = no growth, -100 = all killed)
Settings in all cases: 10 µM unless noted
NCI-H23 lung = test system: NCI-H23 lung
NCI-H226 lung = test system: NCI-H226 lung
NCI-H322M lung = test system: NCI-H322M lung
NCI-H460 lung = test system: NCI-H460 lung
HOP-92 NSCLC = test system: HOP-92 NSCLC
NCI-H522 lung = test system: NCI-H522 lung
A549/ATCC NSCLC = test system: A549/ATCC NSCLC
786-0 renal = test system: 786-0 renal
COLO 205 colon = test system: COLO 205 colon
DU-145 prostate = test system: DU-145 prostate
K-562 leukemia = test system: K-562 leukemia
MALME-3M melanoma = test system: MALME-3M melanoma
MDA-MB-231 breast = test system: MDA-MB-231 breast
RXF 393 renal = test system: RXF 393 renal
SF-268 CNS = test system: SF-268 CNS
SF-295 CNS = test system: SF-295 CNS
SF-539 CNS = test system: SF-539 CNS
UACC-257 melanoma = test system: UACC-257 melanoma
M14 melanoma = test system: M14 melanoma
HOP-62 NSCLC = test system: HOP-62 NSCLC

Measured: growth

CCOC(=O)c1ccc2c(c1)ncn2-c1ccc(NC(=O)Nc2cccc(C)c2)cc1
inactive: NCI-H23 lung 78.5% | NCI-H226 lung 93.8% | NCI-H322M lung 87.9% | NCI-H460 lung 102% | HOP-92 NSCLC 117% | NCI-H522 lung 61.3% | A549/ATCC NSCLC 103% | 786-0 renal 79.2% | COLO 205 colon 74.3% | DU-145 prostate 71.9% | K-562 leukemia 18% | MALME-3M melanoma 96.2% | MDA-MB-231 breast 52.5% | RXF 393 renal 84.5% | SF-268 CNS 95.4% | SF-295 CNS 57.6% | SF-539 CNS 49.2% | UACC-257 melanoma 94% | M14 melanoma 64.5%

COc1ccc(/C=C(\C#N)n2nc3cccc(F)c3n2)cc1
inactive: NCI-H23 lung 101% | NCI-H226 lung 96.9% | NCI-H322M lung 98.6% | NCI-H460 lung 106% | HOP-92 NSCLC 96.1% | NCI-H522 lung 93% | A549/ATCC NSCLC 98.1% | 786-0 renal 96.6% | COLO 205 colon 115% | DU-145 prostate 103% | K-562 leukemia 82.8% | MALME-3M melanoma 100% | MDA-MB-231 breast 112% | RXF 393 renal 104% | SF-268 CNS 104% | SF-295 CNS 99.9% | SF-539 CNS 101% | UACC-257 melanoma 95.5% | M14 melanoma 105%

COc1cc2c(cc1OC)C(=O)/C(=C/c1cc(C)c(O)c(C)c1)S2
active: NCI-H522 lung -7.24% | RXF 393 renal -6.02% | SF-539 CNS -3.74%
inactive: NCI-H23 lung 39.2% | NCI-H226 lung 55.7% | NCI-H322M lung 50.4% | NCI-H460 lung 18.5% | HOP-92 NSCLC 88.6% | A549/ATCC NSCLC 36.9% | 786-0 renal 39.6% | COLO 205 colon 104% | DU-145 prostate 25.3% | K-562 leukemia 12% | MALME-3M melanoma 71.7% | MDA-MB-231 breast 56.9% | SF-268 CNS 72.9% | SF-295 CNS 18.4% | UACC-257 melanoma 70.7% | M14 melanoma 19.1%

COc1cc(CC(=O)n2ncc3ccc(N)cc32)cc(OC)c1OC
inactive: NCI-H23 lung 91.4% | NCI-H226 lung 94.9% | NCI-H322M lung 88.5% | NCI-H460 lung 102% | HOP-92 NSCLC 99% | NCI-H522 lung 85.6% | A549/ATCC NSCLC 98.9% | 786-0 renal 97.5% | COLO 205 colon 109% | DU-145 prostate 105% | MALME-3M melanoma 85.7% | MDA-MB-231 breast 79.2% | RXF 393 renal 108% | SF-268 CNS 93.5% | SF-295 CNS 91.3% | SF-539 CNS 88.4% | UACC-257 melanoma 105% | M14 melanoma 102%

CC(=O)OC[C@]12CC[C@@H](C(=O)CBr)[C@@H]1[C@H]1CC[C@@H]3[C@@]4(C)CC[C@H](OC(C)=O)C(C)(C)[C@@H]4CC[C@@]3(C)[C@]1(C)CC2
active: NCI-H522 lung -63.9%
inactive: NCI-H23 lung 95.4% | NCI-H226 lung 100% | NCI-H322M lung 103% | NCI-H460 lung 105% | HOP-92 NSCLC 96% | A549/ATCC NSCLC 106% | 786-0 renal 95.1% | COLO 205 colon 101% | DU-145 prostate 100% | MALME-3M melanoma 89.2% | MDA-MB-231 breast 110% | RXF 393 renal 99.7% | SF-268 CNS 89.9% | SF-295 CNS 106% | SF-539 CNS 91.7% | UACC-257 melanoma 108% | M14 melanoma 87.2%

CNC(=O)c1cccc(Cn2nc(C)c(NC(=O)c3ccc(COc4ccc(C(F)(F)F)cc4C)cc3)c2C)c1
inactive: NCI-H23 lung 47.3% | NCI-H226 lung 44.6% | HOP-62 NSCLC 46.3% | NCI-H460 lung 47.7% | HOP-92 NSCLC 80% | NCI-H522 lung 33% | A549/ATCC NSCLC 31.1% | 786-0 renal 54.8% | COLO 205 colon 42.7% | DU-145 prostate 58.9% | K-562 leukemia 23.3% | MALME-3M melanoma 77.5% | MDA-MB-231 breast 79.4% | RXF 393 renal 70.4% | SF-268 CNS 61.9% | SF-295 CNS 27.9% | SF-539 CNS 71.7% | M14 melanoma 41.6%
active: UACC-257 melanoma 8.63%

O=C(CCN1CCCC1)c1ccc([N+](=O)[O-])cc1
inactive: NCI-H23 lung 101% | NCI-H226 lung 99.1% | NCI-H322M lung 101% | NCI-H460 lung 108% | HOP-92 NSCLC 109% | A549/ATCC NSCLC 101% | COLO 205 colon 107% | DU-145 prostate 104% | K-562 leukemia 100% | MALME-3M melanoma 94.9% | MDA-MB-231 breast 102% | RXF 393 renal 107% | SF-268 CNS 101% | SF-295 CNS 97.9% | SF-539 CNS 93.6% | UACC-257 melanoma 101% | M14 melanoma 102%
active: NCI-H522 lung 2.13%

CCOC(=O)/C(C#N)=C1/NNC(=Nc2cccnc2)S1
inactive: NCI-H23 lung 97.7% | NCI-H226 lung 96.2% | NCI-H322M lung 105% | NCI-H460 lung 99.3% | HOP-92 NSCLC 93.9% | NCI-H522 lung 85.3% | A549/ATCC NSCLC 85.3% | 786-0 renal 98% | COLO 205 colon 103% | DU-145 prostate 105% | K-562 leukemia 99.8% | MALME-3M melanoma 105% | MDA-MB-231 breast 98.8% | RXF 393 renal 110% | SF-268 CNS 100% | SF-295 CNS 98.9% | SF-539 CNS 102% | UACC-257 melanoma 78.3% | M14 melanoma 95.9%

CCN1C(=O)N(CC)C2Nn3c(s/c(=C\c4ccc(OC)cc4)c3=O)=NC21 (stereo not drawn)
inactive: NCI-H23 lung 76.3% | NCI-H226 lung 85.1% | NCI-H322M lung 82.6% | HOP-92 NSCLC 75.4% | NCI-H522 lung 12.2% | A549/ATCC NSCLC 50.7% | 786-0 renal 34.6% | COLO 205 colon 31.7% | DU-145 prostate 67.3% | MALME-3M melanoma 54.1% | MDA-MB-231 breast 61.4% | RXF 393 renal 56.2% | SF-268 CNS 63.1% | SF-295 CNS 44.1% | SF-539 CNS 42.9% | UACC-257 melanoma 45% | M14 melanoma 39.8%

COc1cc2nc(-c3ccc(C(F)(F)F)cc3)cc(OCCCN3CCCC3)c2cc1OC
active: NCI-H226 lung -8.25% | SF-295 CNS -28.3% | M14 melanoma -38.4%
inactive: NCI-H23 lung 57.3% | NCI-H322M lung 62.8% | NCI-H460 lung 22% | HOP-92 NSCLC 23.2% | NCI-H522 lung 28.5% | A549/ATCC NSCLC 39.9% | 786-0 renal 48.4% | COLO 205 colon 22.1% | DU-145 prostate 41.7% | K-562 leukemia 24.6% | MALME-3M melanoma 51.2% | MDA-MB-231 breast 25.7% | RXF 393 renal 44.4% | SF-268 CNS 45.5% | SF-539 CNS 45.8% | UACC-257 melanoma 22.7%

CN(CCN(C)c1ccc(C(=N)N)cc1)c1ccc(C(=N)N)cc1
inactive: NCI-H23 lung 86.3% | NCI-H226 lung 84% | NCI-H322M lung 93.1% | NCI-H460 lung 92% | HOP-92 NSCLC 35% | NCI-H522 lung 92.4% | A549/ATCC NSCLC 103% | 786-0 renal 107% | COLO 205 colon 134% | DU-145 prostate 98.9% | MALME-3M melanoma 57.9% | MDA-MB-231 breast 91.3% | RXF 393 renal 118% | SF-268 CNS 109% | SF-295 CNS 94.1% | SF-539 CNS 93.2% | UACC-257 melanoma 92.6% | M14 melanoma 103%
